PubChem BioAssay
For some assays here: Potency and affinity values are given separately. Calls of active or inactive are those of the source. Unless noted, no rule for the calls is given here.

What follows are molecules tested against Protein kinase 7 (PK7), Plasmodium falciparum 3D7 (PF3D7_0213400) (UniProt Q7YTF7) (assay: inhibition of Plasmodium PK7 catalytic activity – biochemical, TCAMS antimalarial set, Kinase-Glo luminescence (AID 1159587)). Details: recombinant PfPK7, Kinase-Glo ATP depletion luminescence.
Sequence of Protein kinase 7 (PK7), Plasmodium falciparum 3D7 (PF3D7_0213400) (Q7YTF7 1-343): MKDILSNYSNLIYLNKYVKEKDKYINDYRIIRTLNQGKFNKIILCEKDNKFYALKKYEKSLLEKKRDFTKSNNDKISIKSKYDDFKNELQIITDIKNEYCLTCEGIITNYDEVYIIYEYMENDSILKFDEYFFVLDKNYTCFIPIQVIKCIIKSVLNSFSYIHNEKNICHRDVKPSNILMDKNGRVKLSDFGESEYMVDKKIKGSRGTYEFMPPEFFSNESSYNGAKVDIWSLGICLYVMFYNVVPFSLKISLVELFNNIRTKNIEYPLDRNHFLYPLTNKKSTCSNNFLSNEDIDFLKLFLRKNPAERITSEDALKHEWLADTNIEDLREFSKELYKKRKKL

outcome, inactive:
COc1ccc(C2C(C(=O)Nc3ccc(C)cc3Br)c3ccccc3C(=O)N2C)cc1 (stereo not given)
COc1ccc(CCN(C)CCCCc2ccc(NC(=O)c3cccc4c(=O)c5cc(F)ccc5sc34)cc2)cc1OC
CS(=O)(=O)Nc1ccc(-c2ccc3ccnc(N)c3c2)cc1
Cc1c(NC(=O)COc2ccc(Cl)cc2C(=O)c2cc(F)cc(C(F)(F)F)c2)ccc2ncsc12
COc1c(Br)cc(Br)cc1-c1ccc(CN2CC3CCC2CC3)[nH]1
O=C(/C=C/c1ccc(Cl)c(Cl)c1)NCCCCCCN1CCCN(C(=O)Nc2cccc(Cl)c2)CC1
Cc1cc2ccc(/C=C/C(=O)NC3CCC(CCN4CCc5ccc(C#N)cc5CC4)CC3)cc2[nH]1 (stereo not given)
CC(C)(C)c1ccc(C(=O)NC2CCC(CCN3CCc4ccc(S(C)(=O)=O)cc4CC3)CC2)cc1C(F)(F)F (stereo not given)
CCN(CC)CCN(Cc1ccc(-c2ccc(C(F)(F)F)cc2)cc1)C(=O)Cn1c(CCc2c(F)cc(F)cc2F)nc(=O)c2ccccc21
CC(C)(C)c1ccc(CN2CCC(NC(=O)c3ccc(-c4ccccc4F)s3)CC2)cc1
C1=CN(Cc2ccccc2)C=CC1=C1C=Nc2ccccc21
CCOc1ccc(C(=O)Nc2ccc(-c3nc4ccccc4[nH]3)cc2)cc1[N+](=O)[O-]
CCCC(C)Nc1nc(C)cc(N[C@@H](Cc2ccccc2)C(=O)Nc2ccc(OC)cc2)n1 (stereo not given in full)
Cc1nc(N)nc(N)c1-c1ccc(Br)c([N+](=O)[O-])c1
Cc1cc(NN=Cc2cccc([N+](=O)[O-])c2)c2cc(F)ccc2n1
CCCCCC(=O)NCC(NCCCNc1cc(=O)c2ccccc2[nH]1)c1cc(Br)cc(Br)c1 (stereo not given)
CCC(=O)c1c(C)n(-c2ncnc3c2nc(C)n3-c2ccc(C)cc2C)c2ccccc12
Cc1ccccc1NC1=NC(=S)N(c2cccc(C(F)(F)F)c2)C12CCC(C(C)(C)C)CC2 (stereo not given)
C=CCc1cc(Cc2cnc(N)nc2N)cc(CCC)c1O
CCNc1cc(C)nc(Nc2ccc(F)cc2)n1
Cc1ccc2c(Cl)c(C(=O)N3CCCc4ccccc43)sc2c1
COc1ccc(CNCc2cccc(-c3csc(-c4nc5ccccc5[nH]4)c3)c2)cc1
CC(C)(C)c1ccc(OCCCON2C(N)=NC(N)=NC2(C)C)c(C(C)(C)C)c1
CC(=O)Nc1nc(C(=O)Nc2cccc(-c3ccc4c(cnn4CC4CC4)c3)c2)cs1
CN(Cc1ccc(NC(=O)CCC2CCN(C(=O)/C=C/c3ccc(Cl)c(Cl)c3)CC2)cc1)C1CCOCC1
O=C(NCc1cccs1)[C@H](Cc1ccccc1)Nc1ccnc(NCC2CCCCC2)n1
Cc1cc(N[C@@H](CC(C)C)C(=O)NCCOc2ccccc2)nc(NCCc2ccc(F)cc2)n1
Cc1cccc(OCC2CCN(c3ncc(C(=O)NC4CC4)cc3Cl)CC2)c1
O=c1cc(NCCCNCc2cc(Cl)cc(Cl)c2OCc2ccc(Cl)cc2)[nH]c2ccccc12
CC(C)N(CC(=O)c1ccc(O)c(C(=O)O)c1)Cc1ccccc1
Cc1ccc(NC(=O)Nc2ccc(Cn3ncc(N4CCCNCC4)c(Cl)c3=O)cc2)cc1
Oc1ccc2ccccc2c1CNCC1CCCCC1
Cc1cc(CN2CC[C@H](NC(=O)c3ccc(Cl)c(Cl)c3)C2)ccc1OCCN1CCCC1
CCN(CCN(C)C)Cc1ccc(-c2ccc(NS(=O)(=O)c3cccc(Cl)c3)cc2)cc1
CCOC(=O)[C@H](Cc1cc([N+](=O)[O-])c(Oc2ccc(OC)c(Cc3ccc(OC)c(C(C)C)c3)c2)c([N+](=O)[O-])c1)NC(=O)C(F)(F)F
Cc1[nH]c2ccccc2c(=O)c1-c1ccc(Cl)cc1
c1ccc(CN2CCC(NCc3ccccc3-c3ccc(CNCc4ccc5c(c4)OCO5)cc3)CC2)cc1
COc1ccc(-n2nc(C(=O)NCCC3=CCCCC3)c3ccccc3c2=O)cc1
Nc1nc(N)c2c(Oc3cccc4ccccc34)cccc2n1
Cc1cc(N(C)C)nc(Nc2ccc(NC(=O)Nc3ccccc3)cc2)n1

The molecules below were run against Calcium-dependent protein kinase 4 (Plasmodium falciparum (isolate 3D7)) (UniProt Q8IBS5) (assay: PfCDPK4 kinase inhibitors, biochemical, TCAMS library (AID 1159588; cut-off not given, nearly all actives have IC50 up to about 0.91 µM)). Details: recombinant PfCDPK4, Kinase-Glo ATP depletion luminescence.
Sequence of Calcium-dependent protein kinase 4 (Plasmodium falciparum (isolate 3D7)) (Q8IBS5 whole entry, looked up): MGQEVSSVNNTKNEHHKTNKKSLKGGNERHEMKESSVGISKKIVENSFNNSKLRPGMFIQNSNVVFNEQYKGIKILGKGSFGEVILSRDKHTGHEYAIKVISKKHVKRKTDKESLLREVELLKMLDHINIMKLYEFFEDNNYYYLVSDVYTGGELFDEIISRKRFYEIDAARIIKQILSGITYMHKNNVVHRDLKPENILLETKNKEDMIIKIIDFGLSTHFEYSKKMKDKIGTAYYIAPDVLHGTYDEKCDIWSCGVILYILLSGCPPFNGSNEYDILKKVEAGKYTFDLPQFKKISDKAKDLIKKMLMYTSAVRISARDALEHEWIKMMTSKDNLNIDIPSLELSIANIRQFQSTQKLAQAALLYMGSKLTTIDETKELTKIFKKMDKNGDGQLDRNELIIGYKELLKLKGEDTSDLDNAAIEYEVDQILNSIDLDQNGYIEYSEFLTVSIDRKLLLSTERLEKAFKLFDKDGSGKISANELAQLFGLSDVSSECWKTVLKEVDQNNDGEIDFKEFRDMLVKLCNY

outcome, inactive:
COc1ccc(C2C(C(=O)Nc3ccc(C)cc3Br)c3ccccc3C(=O)N2C)cc1 (stereo not given)
COc1ccc(CCN(C)CCCCc2ccc(NC(=O)c3cccc4c(=O)c5cc(F)ccc5sc34)cc2)cc1OC
CS(=O)(=O)Nc1ccc(-c2ccc3ccnc(N)c3c2)cc1
Cc1c(NC(=O)COc2ccc(Cl)cc2C(=O)c2cc(F)cc(C(F)(F)F)c2)ccc2ncsc12
COc1c(Br)cc(Br)cc1-c1ccc(CN2CC3CCC2CC3)[nH]1
O=C(/C=C/c1ccc(Cl)c(Cl)c1)NCCCCCCN1CCCN(C(=O)Nc2cccc(Cl)c2)CC1
Cc1cc2ccc(/C=C/C(=O)NC3CCC(CCN4CCc5ccc(C#N)cc5CC4)CC3)cc2[nH]1 (stereo not given)
CC(C)(C)c1ccc(C(=O)NC2CCC(CCN3CCc4ccc(S(C)(=O)=O)cc4CC3)CC2)cc1C(F)(F)F (stereo not given)
CCN(CC)CCN(Cc1ccc(-c2ccc(C(F)(F)F)cc2)cc1)C(=O)Cn1c(CCc2c(F)cc(F)cc2F)nc(=O)c2ccccc21
CC(C)(C)c1ccc(CN2CCC(NC(=O)c3ccc(-c4ccccc4F)s3)CC2)cc1
C1=CN(Cc2ccccc2)C=CC1=C1C=Nc2ccccc21
CCOc1ccc(C(=O)Nc2ccc(-c3nc4ccccc4[nH]3)cc2)cc1[N+](=O)[O-]
CCCC(C)Nc1nc(C)cc(N[C@@H](Cc2ccccc2)C(=O)Nc2ccc(OC)cc2)n1 (stereo not given in full)
Cc1nc(N)nc(N)c1-c1ccc(Br)c([N+](=O)[O-])c1
Cc1cc(NN=Cc2cccc([N+](=O)[O-])c2)c2cc(F)ccc2n1
CCCCCC(=O)NCC(NCCCNc1cc(=O)c2ccccc2[nH]1)c1cc(Br)cc(Br)c1 (stereo not given)
CCC(=O)c1c(C)n(-c2ncnc3c2nc(C)n3-c2ccc(C)cc2C)c2ccccc12
Cc1ccccc1NC1=NC(=S)N(c2cccc(C(F)(F)F)c2)C12CCC(C(C)(C)C)CC2 (stereo not given)
C=CCc1cc(Cc2cnc(N)nc2N)cc(CCC)c1O
CCNc1cc(C)nc(Nc2ccc(F)cc2)n1
Cc1ccc2c(Cl)c(C(=O)N3CCCc4ccccc43)sc2c1
COc1ccc(CNCc2cccc(-c3csc(-c4nc5ccccc5[nH]4)c3)c2)cc1
CC(C)(C)c1ccc(OCCCON2C(N)=NC(N)=NC2(C)C)c(C(C)(C)C)c1
CC(=O)Nc1nc(C(=O)Nc2cccc(-c3ccc4c(cnn4CC4CC4)c3)c2)cs1
CN(Cc1ccc(NC(=O)CCC2CCN(C(=O)/C=C/c3ccc(Cl)c(Cl)c3)CC2)cc1)C1CCOCC1
O=C(NCc1cccs1)[C@H](Cc1ccccc1)Nc1ccnc(NCC2CCCCC2)n1
Cc1cc(N[C@@H](CC(C)C)C(=O)NCCOc2ccccc2)nc(NCCc2ccc(F)cc2)n1
Cc1cccc(OCC2CCN(c3ncc(C(=O)NC4CC4)cc3Cl)CC2)c1
O=c1cc(NCCCNCc2cc(Cl)cc(Cl)c2OCc2ccc(Cl)cc2)[nH]c2ccccc12
CC(C)N(CC(=O)c1ccc(O)c(C(=O)O)c1)Cc1ccccc1
Cc1ccc(NC(=O)Nc2ccc(Cn3ncc(N4CCCNCC4)c(Cl)c3=O)cc2)cc1
Oc1ccc2ccccc2c1CNCC1CCCCC1
Cc1cc(CN2CC[C@H](NC(=O)c3ccc(Cl)c(Cl)c3)C2)ccc1OCCN1CCCC1
CCN(CCN(C)C)Cc1ccc(-c2ccc(NS(=O)(=O)c3cccc(Cl)c3)cc2)cc1
CCOC(=O)[C@H](Cc1cc([N+](=O)[O-])c(Oc2ccc(OC)c(Cc3ccc(OC)c(C(C)C)c3)c2)c([N+](=O)[O-])c1)NC(=O)C(F)(F)F
Cc1[nH]c2ccccc2c(=O)c1-c1ccc(Cl)cc1
c1ccc(CN2CCC(NCc3ccccc3-c3ccc(CNCc4ccc5c(c4)OCO5)cc3)CC2)cc1
COc1ccc(-n2nc(C(=O)NCCC3=CCCCC3)c3ccccc3c2=O)cc1
Nc1nc(N)c2c(Oc3cccc4ccccc34)cccc2n1
Cc1cc(N(C)C)nc(Nc2ccc(NC(=O)Nc3ccccc3)cc2)n1
